Usually EC50 stands for the concentration that produces a half-maximal response.

Molecules are shown by their SMILES. Activity calls are given as the source filed them.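 The calls were made as follows: active = compounds cutting enzyme signal by half at 10000 nM or lower, the printed EC50; inactive = the rest.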

The nature of this assay: fluorescent interference in IDE FRET1 assay, late-stage follow-up, artefact control for IDE activator project, biochemical, fluorogenic FRET1 peptide substrate (AID 624035). The conditions noted are these: recombinant IDE, FRET1 substrate fluorescence, artifact counterscreen. (Counterscreens check selectivity or assay interference.)
Turning to `N#CC(C#N)=C1C=C2C=C(N3CCOCC3)CCC2CC1` (stereo not drawn), the EC50 was > 10 µM (inactive).

`O=c1ccc2c(-c3ccccc3)c3ccc(O)cc3oc-2c1`: the EC50 is > 10 µM (inactive). For the compound `N#CC(C#N)=C1C=C2C=C(N3CCCCCC3)CCC2CC1` (stereo not drawn), the EC50 was > 10 µM (inactive). In the case of `CCN(CC)C1=CC2=CC(=C(C#N)C#N)CCC2CC1` (stereo not drawn) it was > 10 µM (inactive). Next, `CCN1CCN(C2=CC3=CC(=C(C#N)C#N)CCC3CC2)CC1` (stereo not drawn): > 10 µM (inactive). In the case of `CN(C)/C=C1\C=C2C(=O)c3ccccc3N2C1=O` it was > 10 µM (inactive); in that of `CCCCN(C)C1=CC2=CC(=C(C#N)C#N)CCC2CC1` (stereo not drawn), > 10 µM (inactive); in that of `C/C(CC(=O)Nc1ccc(N(C)C)cc1)=N\NC(=O)c1ccncc1`, > 10 µM (inactive).

The values above are taken from PubChem BioAssay AID624035 (The Scripps Research Institute Molecular Screening Center, 2012).
